Data: the supplement of paper PMC10849652
About 7,900 targets were measured; listed, in parts, are those with a hit and a random draw of the rest. About 0.6% of all pairs of compound and target were hits. Values without a mark were called inactive.

How the values were obtained:
Test in all cases: log2 fold change, soluble protein after heating vs DMSO (PISA); higher = thermal stabilisation; K562 cells, 10 uM, 30 min; active = over 0.2 and 3.5 SD of the protein, either way, in both replicates (recomputed)
[1] = compound: COC1=CC=C(C=C1)CN2C=CC3=C2C=C(C=C3)C(=O)NO
Procedure, shortened: (§1)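 Soluble protein was quantified by TMTpro 16plex LC-MS/MS after channel sums were equalised. It was obtained as the supernatant after 21,000xg for 90 min from pooled aliquots of K562 cells (2×10^6 cells/mL, 10 μM compound, 30 min) heated for 3 min across 48°C-58°C and extracted in PBS with 0.5% NP-40 at 4°C. Thermal stability values are relative to control samples and come from duplicates. They are given as log2 fold changes.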

filanesib = compound: CON(C)C(=O)N1N=C(c2cc(F)ccc2F)S[C@@]1(CCCN)c1ccccc1 [filanesib]
Procedure, shortened: as §1

zotarolimus = compound: CO[C@H]1C[C@@H]2CC[C@@H](C)[C@@](O)(O2)C(=O)C(=O)N2CCCC[C@H]2C(=O)O[C@H]([C@H](C)C[C@@H]2CC[C@H](n3cnnn3)[C@H](OC)C2)CC(=O)[C@H](C)/C=C(\C)[C@@H](O)[C@@H](OC)C(=O)[C@H](C)C[C@H](C)/C=C/C=C/C=C/1C [zotarolimus]
Procedure, shortened: as §1

idasanutlin = compound: COc1cc(C(=O)O)ccc1NC(=O)[C@@H]1N[C@@H](CC(C)(C)C)[C@](C#N)(c2ccc(Cl)cc2F)[C@H]1c1cccc(Cl)c1F [idasanutlin]
Procedure, shortened: as §1

alisertib = compound: COc1cc(Nc2ncc3c(n2)-c2ccc(Cl)cc2C(c2c(F)cccc2OC)=NC3)ccc1C(=O)O [alisertib]
Procedure, shortened: as §1

[2] = compound: COc1cc2nc(-c3cc(F)ccc3O)nc(N[C@@H]3CNC[C@H]3C(C)(C)O)c2cc1OC
Procedure, shortened: as §1

gefitinib = compound: COc1cc2ncnc(Nc3ccc(F)c(Cl)c3)c2cc1OCCCN1CCOCC1 [gefitinib]
Procedure, shortened: as §1

[3] = compound: COc1cccc2cc(-c3nc([C@H]4CC[C@H](C(=O)O)CC4)n4ncnc(N)c34)[nH]c12
Procedure, shortened: as §1

lapatinib = compound: CS(=O)(=O)CCNCc1ccc(-c2ccc3ncnc(Nc4ccc(OCc5cccc(F)c5)c(Cl)c4)c3c2)o1 [lapatinib]
Procedure, shortened: as §1

pictilisib = compound: CS(=O)(=O)N1CCN(Cc2cc3nc(-c4cccc5[nH]ncc45)nc(N4CCOCC4)c3s2)CC1 [pictilisib]
Procedure, shortened: as §1

[4] = compound: CS(=O)(=O)c1ccc(-c2cnc(N)c(C(=O)Nc3ccccc3)n2)cc1
Procedure, shortened: as §1

crizotinib = compound: C[C@@H](Oc1cc(-c2cnn(C3CCNCC3)c2)cnc1N)c1c(Cl)ccc(F)c1Cl [crizotinib]
Procedure, shortened: as §1

[5] = compound: C[C@@H]1COCCN1C2=NC(=NC(=C2)C3(CC3)S(=O)(=O)C)C4=C5C=CNC5=CC=C4
Procedure, shortened: as §1

[6] = compound: C[C@H](C1=CC=C(C=C1)C(=O)NC2=C3C=CNC3=NC=C2)N
Procedure, shortened: as §1

duvelisib = compound: C[C@H](Nc1ncnc2nc[nH]c12)c1cc2cccc(Cl)c2c(=O)n1-c1ccccc1 [duvelisib]
Procedure, shortened: as §1

gandotinib = compound: Cc1cc(Nc2cc(CN3CCOCC3)c3nc(C)c(Cc4ccc(Cl)cc4F)n3n2)n[nH]1 [gandotinib]
Procedure, shortened: as §1

tozasertib = compound: Cc1cc(Nc2cc(N3CCN(C)CC3)nc(Sc3ccc(NC(=O)C4CC4)cc3)n2)n[nH]1 [tozasertib]
Procedure, shortened: as §1

[7] = compound: Cc1cc(SCc2sc(-c3ccc(C(F)(F)F)cc3)nc2C)ccc1OCC(=O)O
Procedure, shortened: as §1

doramapimod = compound: Cc1ccc(-n2nc(C(C)(C)C)cc2NC(=O)Nc2ccc(OCCN3CCOCC3)c3ccccc23)cc1 [doramapimod]
Procedure, shortened: as §1

ispinesib = compound: Cc1ccc(C(=O)N(CCCN)[C@@H](c2nc3cc(Cl)ccc3c(=O)n2Cc2ccccc2)C(C)C)cc1 [ispinesib]
Procedure, shortened: as §1

Chain of UniProt Q9Y2I8 (Q9Y2I8 whole entry, looked up): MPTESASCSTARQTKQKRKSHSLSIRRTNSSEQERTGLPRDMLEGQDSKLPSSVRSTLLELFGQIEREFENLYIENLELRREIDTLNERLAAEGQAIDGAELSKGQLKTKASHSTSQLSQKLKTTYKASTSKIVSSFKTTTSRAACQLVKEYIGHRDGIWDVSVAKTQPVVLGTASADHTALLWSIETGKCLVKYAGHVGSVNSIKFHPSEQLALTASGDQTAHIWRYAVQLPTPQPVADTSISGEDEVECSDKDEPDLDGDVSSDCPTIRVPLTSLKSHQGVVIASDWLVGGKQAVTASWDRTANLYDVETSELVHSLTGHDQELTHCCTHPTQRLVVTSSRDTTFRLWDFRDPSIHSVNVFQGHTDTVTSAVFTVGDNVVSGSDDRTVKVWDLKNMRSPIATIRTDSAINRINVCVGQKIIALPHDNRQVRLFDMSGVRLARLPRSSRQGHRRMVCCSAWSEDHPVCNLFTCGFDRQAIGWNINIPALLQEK
Chain of UniProt Q9HAV4 (Q9HAV4 whole entry, looked up): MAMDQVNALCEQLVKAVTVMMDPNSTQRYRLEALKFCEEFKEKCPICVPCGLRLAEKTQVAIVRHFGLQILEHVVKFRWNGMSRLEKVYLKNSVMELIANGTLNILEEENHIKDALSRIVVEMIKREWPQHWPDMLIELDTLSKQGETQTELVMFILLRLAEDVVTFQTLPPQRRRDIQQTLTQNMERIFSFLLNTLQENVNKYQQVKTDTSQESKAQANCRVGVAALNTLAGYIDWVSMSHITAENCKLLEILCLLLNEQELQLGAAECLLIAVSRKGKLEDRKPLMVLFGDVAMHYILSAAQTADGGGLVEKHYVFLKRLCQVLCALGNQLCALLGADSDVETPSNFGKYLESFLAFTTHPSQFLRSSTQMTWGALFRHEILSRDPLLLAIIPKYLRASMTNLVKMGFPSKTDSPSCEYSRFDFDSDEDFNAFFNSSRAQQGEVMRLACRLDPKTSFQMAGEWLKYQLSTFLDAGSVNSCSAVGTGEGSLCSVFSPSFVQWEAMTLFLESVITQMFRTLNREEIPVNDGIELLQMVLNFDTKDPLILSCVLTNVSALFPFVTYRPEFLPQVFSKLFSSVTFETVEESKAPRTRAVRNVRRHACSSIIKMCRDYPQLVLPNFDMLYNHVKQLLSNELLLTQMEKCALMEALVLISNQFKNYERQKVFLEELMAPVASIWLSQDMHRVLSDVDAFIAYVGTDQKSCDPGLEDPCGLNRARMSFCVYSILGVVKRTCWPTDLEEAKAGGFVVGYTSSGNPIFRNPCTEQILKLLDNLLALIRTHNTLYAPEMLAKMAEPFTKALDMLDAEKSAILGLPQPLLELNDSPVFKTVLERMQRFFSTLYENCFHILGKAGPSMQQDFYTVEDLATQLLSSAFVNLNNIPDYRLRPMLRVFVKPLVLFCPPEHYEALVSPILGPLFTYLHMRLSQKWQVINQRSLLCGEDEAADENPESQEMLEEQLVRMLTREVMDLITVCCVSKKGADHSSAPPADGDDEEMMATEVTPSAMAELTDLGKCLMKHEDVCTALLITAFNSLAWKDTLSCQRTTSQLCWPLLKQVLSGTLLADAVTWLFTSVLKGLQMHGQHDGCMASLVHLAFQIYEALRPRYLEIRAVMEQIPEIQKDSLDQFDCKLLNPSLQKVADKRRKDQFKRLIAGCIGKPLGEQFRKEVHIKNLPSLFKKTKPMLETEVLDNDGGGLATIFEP
Chain of UniProt Q9BUB7 (Q9BUB7 whole entry, looked up): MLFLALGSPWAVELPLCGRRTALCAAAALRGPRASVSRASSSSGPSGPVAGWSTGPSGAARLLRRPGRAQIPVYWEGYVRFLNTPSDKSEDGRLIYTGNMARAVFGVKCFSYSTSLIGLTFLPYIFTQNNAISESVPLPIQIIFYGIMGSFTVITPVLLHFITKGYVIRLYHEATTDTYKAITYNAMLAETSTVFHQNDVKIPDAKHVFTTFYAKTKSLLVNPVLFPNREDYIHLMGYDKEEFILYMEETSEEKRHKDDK
Chain of UniProt Q9UPU5 (Q9UPU5 whole entry, looked up): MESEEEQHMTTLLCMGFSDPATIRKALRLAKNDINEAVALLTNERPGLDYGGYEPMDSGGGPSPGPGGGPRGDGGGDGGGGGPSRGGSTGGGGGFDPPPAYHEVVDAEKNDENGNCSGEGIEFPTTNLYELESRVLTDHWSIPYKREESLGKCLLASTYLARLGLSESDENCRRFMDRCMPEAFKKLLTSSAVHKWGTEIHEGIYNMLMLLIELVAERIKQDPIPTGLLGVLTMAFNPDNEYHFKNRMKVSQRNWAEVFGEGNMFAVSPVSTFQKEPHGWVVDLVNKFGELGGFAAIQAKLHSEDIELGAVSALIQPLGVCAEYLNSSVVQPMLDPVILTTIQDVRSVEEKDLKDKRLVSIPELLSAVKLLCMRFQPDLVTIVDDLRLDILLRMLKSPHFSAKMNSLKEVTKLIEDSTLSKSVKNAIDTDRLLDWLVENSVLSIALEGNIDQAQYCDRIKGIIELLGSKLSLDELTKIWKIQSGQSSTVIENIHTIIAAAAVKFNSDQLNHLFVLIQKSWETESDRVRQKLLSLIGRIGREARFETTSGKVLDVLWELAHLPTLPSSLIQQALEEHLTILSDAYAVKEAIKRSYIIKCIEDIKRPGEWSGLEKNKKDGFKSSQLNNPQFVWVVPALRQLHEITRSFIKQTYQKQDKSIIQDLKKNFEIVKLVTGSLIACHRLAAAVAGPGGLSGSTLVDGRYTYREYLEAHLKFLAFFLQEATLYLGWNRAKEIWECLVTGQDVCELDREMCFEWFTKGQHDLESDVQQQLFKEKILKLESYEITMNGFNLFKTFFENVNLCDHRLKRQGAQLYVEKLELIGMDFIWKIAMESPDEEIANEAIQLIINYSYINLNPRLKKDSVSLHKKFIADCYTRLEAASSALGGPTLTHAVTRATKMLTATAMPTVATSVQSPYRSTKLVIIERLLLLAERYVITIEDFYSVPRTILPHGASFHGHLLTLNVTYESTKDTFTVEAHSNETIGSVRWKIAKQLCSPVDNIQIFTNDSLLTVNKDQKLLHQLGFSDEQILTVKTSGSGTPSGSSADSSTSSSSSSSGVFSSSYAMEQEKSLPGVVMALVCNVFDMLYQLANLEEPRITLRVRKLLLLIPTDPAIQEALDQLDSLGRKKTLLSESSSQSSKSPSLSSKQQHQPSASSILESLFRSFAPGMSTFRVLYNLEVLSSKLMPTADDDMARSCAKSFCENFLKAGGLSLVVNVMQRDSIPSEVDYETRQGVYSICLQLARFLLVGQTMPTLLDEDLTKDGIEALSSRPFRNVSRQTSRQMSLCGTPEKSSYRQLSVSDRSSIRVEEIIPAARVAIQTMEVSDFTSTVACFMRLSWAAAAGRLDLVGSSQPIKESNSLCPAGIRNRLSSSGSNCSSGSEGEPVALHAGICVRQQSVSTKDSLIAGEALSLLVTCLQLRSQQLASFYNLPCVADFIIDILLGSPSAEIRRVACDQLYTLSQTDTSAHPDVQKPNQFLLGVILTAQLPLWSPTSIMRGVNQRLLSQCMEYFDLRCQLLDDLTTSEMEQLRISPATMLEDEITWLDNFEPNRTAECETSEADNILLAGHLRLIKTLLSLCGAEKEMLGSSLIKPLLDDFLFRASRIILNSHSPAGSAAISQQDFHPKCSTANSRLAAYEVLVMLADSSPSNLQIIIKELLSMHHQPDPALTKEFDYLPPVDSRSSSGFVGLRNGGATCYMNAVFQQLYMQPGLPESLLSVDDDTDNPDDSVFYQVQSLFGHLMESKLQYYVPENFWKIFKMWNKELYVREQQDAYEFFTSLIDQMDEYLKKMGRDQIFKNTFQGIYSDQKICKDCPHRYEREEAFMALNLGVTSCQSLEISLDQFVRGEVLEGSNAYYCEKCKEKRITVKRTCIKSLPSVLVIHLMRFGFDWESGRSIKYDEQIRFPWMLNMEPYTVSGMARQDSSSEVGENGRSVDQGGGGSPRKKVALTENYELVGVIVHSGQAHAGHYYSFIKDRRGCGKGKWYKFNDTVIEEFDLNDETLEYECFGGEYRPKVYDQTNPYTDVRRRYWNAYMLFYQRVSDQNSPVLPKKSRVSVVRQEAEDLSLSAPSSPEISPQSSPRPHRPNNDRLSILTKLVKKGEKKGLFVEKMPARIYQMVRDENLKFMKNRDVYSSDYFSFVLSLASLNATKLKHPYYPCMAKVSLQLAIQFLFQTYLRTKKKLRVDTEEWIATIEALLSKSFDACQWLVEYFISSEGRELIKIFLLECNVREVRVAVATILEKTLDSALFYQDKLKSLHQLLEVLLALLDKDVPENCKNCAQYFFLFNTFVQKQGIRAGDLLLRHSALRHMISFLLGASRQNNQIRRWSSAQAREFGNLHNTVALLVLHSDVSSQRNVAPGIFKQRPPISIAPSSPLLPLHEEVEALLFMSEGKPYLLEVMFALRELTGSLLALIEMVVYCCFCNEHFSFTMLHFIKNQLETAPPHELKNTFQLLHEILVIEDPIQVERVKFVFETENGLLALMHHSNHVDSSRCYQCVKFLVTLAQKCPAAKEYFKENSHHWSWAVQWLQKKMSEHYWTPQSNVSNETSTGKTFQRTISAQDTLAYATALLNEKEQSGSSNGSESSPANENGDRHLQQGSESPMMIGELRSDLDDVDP
Chain of UniProt Q96FX7 (Q96FX7 whole entry, looked up): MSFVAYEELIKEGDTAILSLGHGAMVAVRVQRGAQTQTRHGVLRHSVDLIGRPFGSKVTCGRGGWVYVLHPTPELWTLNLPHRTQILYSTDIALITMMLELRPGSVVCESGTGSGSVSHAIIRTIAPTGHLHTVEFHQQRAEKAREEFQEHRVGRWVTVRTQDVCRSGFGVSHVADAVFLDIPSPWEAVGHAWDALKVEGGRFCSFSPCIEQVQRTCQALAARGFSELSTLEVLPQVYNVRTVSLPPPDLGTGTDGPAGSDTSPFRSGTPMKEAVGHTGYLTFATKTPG
Chain of UniProt Q15388 (Q15388 whole entry, looked up): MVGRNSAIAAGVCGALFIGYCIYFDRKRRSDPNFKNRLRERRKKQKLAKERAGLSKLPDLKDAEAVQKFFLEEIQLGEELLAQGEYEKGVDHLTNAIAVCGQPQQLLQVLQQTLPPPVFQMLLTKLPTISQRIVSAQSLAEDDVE
Chain of UniProt Q8N4H5 (Q8N4H5 whole entry, looked up): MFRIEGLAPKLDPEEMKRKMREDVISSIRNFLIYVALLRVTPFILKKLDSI

| Target | log2 fold change [1] | log2 fold change (filanesib) | log2 fold change (zotarolimus) | log2 fold change (idasanutlin) | log2 fold change (alisertib) | log2 fold change [2] | log2 fold change (gefitinib) | log2 fold change [3] | log2 fold change (lapatinib) | log2 fold change (pictilisib) | log2 fold change [4] | log2 fold change (crizotinib) | log2 fold change [5] | log2 fold change [6] | log2 fold change (duvelisib) | log2 fold change (gandotinib) | log2 fold change (tozasertib) | log2 fold change [7] | log2 fold change (doramapimod) | log2 fold change (ispinesib) |
| --- | --- | --- | --- | --- | --- | --- | --- | --- | --- | --- | --- | --- | --- | --- | --- | --- | --- | --- | --- | --- |
| USP24 (UniProt Q9UPU5) | -0.03 | -0.179 | 0.397 (active) | -0.342 (active) | -0.008 | 0.116 | 0.099 | 0.385 (active) | 0.019 | 0.258 | 0.062 | 0.204 | 0.396 (active) | 0.015 | 0.219 | -0.213 | 0.045 | -0.017 | -0.041 | 0.115 |
| XPO5 (UniProt Q9HAV4) | 0.019 | -0.122 | 0.023 | -0.055 | -0.008 | -0.068 | -0.008 | -0.052 | -0.004 | -0.034 | -0.008 | -0.052 | 0.021 | -0.026 | 0.007 | -0.192 | 0.03 | 0.064 | -0.043 | -0.079 |
| TMEM70 (UniProt Q9BUB7) | -0.041 | -0.157 | -0.009 | -0.016 | 0.126 | -0.118 | -0.026 | 0.106 | -0.039 | 0.059 | 0.025 | -0.096 | 0.035 | 0.002 | -0.016 | -0.08 | -0.016 | 0.087 | -0.017 | -0.243 |
| TRMT10A (UniProt Q8TBZ6) | -0.195 | -0.134 | 0.054 | -0.081 | 0.048 | -0.006 | -0.025 | 0.028 | 0.03 | 0.093 | 0.012 | 0.01 | 0.093 | -0.072 | 0.053 | 0 | -0.031 | 0.016 | -0.023 | 0.028 |
| TUBA4A (UniProt P68366) | 0.032 | -0.108 | 0.044 | -0.108 | -0.027 | -0.043 | 0.019 | 0.071 | 0.04 | 0.04 | 0.004 | -0.11 | 0.099 | -0.054 | 0.329 | 0.014 | -0.068 | 0.208 | 0.008 | 0.009 |
| TOMM5 isoform 2 (UniProt Q8N4H5) | -0.027 | 0.079 | 0.045 | 0.137 | -0.141 | -0.021 | 0.073 | 0.044 | -0.016 | -0.086 | 0.043 | 0.139 | 0.124 | -0.053 | 0.075 | 0.136 | -0.008 | -0.023 | -0.078 | -0.051 |
| TOMM20 (UniProt Q15388) | -0.011 | -0.213 | 0.005 | -0.022 | -0.029 | -0.25 | 0.005 | -0.001 | 0.045 | 0.007 | -0.068 | -0.019 | 0.058 | -0.06 | 0.016 | 0.116 | -0.042 | -0.062 | -0.025 | -0.358 (active) |
| VPS39 (UniProt Q96JC1) | -0.038 | -0.119 | 0.023 | -0.028 | -0.012 | 0.021 | 0.051 | -0.059 | -0.012 | -0.035 | -0.037 | -0.239 (active) | 0.026 | 0.021 | 0.011 | -0.126 | -0.033 | 0.025 | 0.008 | -0.187 |
| TUBAL3 (UniProt A6NHL2) | -0.037 | -0.058 | -0.064 | -0.218 | 0.048 | 0 | -0.059 | 0.015 | 0.075 | 0.052 | -0.097 | -0.128 | 0.161 | 0.02 | 0.009 | -0.165 | 0 | -0.02 | 0.113 | -0.108 |
| TMEM208 (UniProt Q9BTX3) | -0.131 | -0.254 | -0.111 | -0.137 | 0.109 | 0.019 | -0.055 | -0.146 | -0.151 | -0.17 | -0.09 | -0.119 | 0.134 | -0.004 | -0.039 | 0.086 | -0.035 | 0.076 | 0.019 | -0.243 |
| VPS28 (UniProt Q9UK41) | -0.17 | -0.061 | 0.008 | -0.076 | 0.07 | 0.038 | 0.027 | 0.033 | 0.023 | 0.059 | 0.01 | 0.051 | 0.063 | -0.091 | 0.044 | -0.055 | 0 | 0.096 | 0.035 | -0.041 |
| TMEM87B (UniProt Q96K49) | -0.064 | -0.046 | -0.108 | -0.05 | -0.133 | -0.002 | 0.063 | 0.036 | 0.026 | 0.055 | 0.01 | -0.323 | -0.063 | -0.033 | 0.101 | -0.11 | 0.07 | 0.071 | -0.059 | -0.406 (active) |
| TRMT61A (UniProt Q96FX7) | 0.083 | 0.136 | 0.077 | 0.025 | -0.017 | -0.192 | -0.051 | -0.057 | 0.03 | -0.18 | -0.017 | -0.046 | -0.201 | 0.168 | -0.004 | 0.168 | -0.016 | 0.106 | 0.011 | -0.093 |
| VPS53 isoform 4 (UniProt Q5VIR6) | 0.015 | -0.008 | 0.095 | -0.048 | 0.01 | 0.089 | 0.025 | 0.003 | 0.012 | -0.066 | 0.087 | -0.095 | -0.004 | 0.006 | -0.033 | 0 | 0.061 | 0.059 | 0.036 | -0.113 |
| TRAM1 (UniProt Q15629) | -0.188 | -0.218 | -0.103 | -0.119 | -0.067 | 0.24 | -0.066 | 0.005 | -0.092 | -0.163 | 0.075 | -0.587 (active) | 0.017 | 0.014 | -0.003 | -0.47 (active) | -0.124 | 0.09 | -0.119 | -0.964 (active) |
| WDR37 isoform 2 (UniProt Q9Y2I8) | 0.033 | 0.117 | -0.063 | 0.081 | -0.018 | 0.034 | -0.006 | -0.029 | 0.035 | 0.046 | 0.026 | 0 | 0.041 | 0.11 | -0.113 | 0.069 | 0.055 | 0.15 | 0.02 | 0.055 |
